ssDAF-12 act: activates DAF-12 receptor from parasite S. stercoralis; activation, % at 6.8 µM; AID 652126; 1% of 370,000 active; HEK293 ssDAF-12/GRIP1 lit1-tk-luc reporter, luminescence; % of 3 µM dafachronic acid response;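 active = activation above the mean over all tested compounds plus 3 SD, cut at about 0.9% in these data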;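 note: 0% = DMSO-only wells and 100% = 3 µM delta7-dafachronic acid wells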
hgDAF-12 ag: agonists of H. glycines DAF-12 nuclear receptor; HEK293 GAL4-hgDAF12 UAS-luciferase reporter, agonist luminescence; normalized to butyrate control; activation, % at 6.8 µM; 1.8% of 370,000 active; AID 687014;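 active = activation above a cutoff set at the mean of all screened compounds plus 3 SD, cut at about 10% in these data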;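 note: 0% = DMSO wells and 100% = sodium butyrate wells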
DAX1 inh-1: inhibitors of DAX1 repression of SF-1 activated StAR promoter; HEK293T StAR-luciferase reporter, SF-1/DAX-1 repression relief; inhibition, % at 6.8 µM; 1.1% of 370,000 active; AID 652010;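 active = inhibition above the mean over all tested compounds plus 3 SD, cut at about 3.6% in these data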;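 note: 0% = DAX-1 cells with DMSO and 100% = cells lacking DAX-1 with DMSO; higher inhibition means more luminescence from relief of DAX-1 repression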
hcDAF12 agonist: activates DAF-12 receptor from parasite H. contortus. HEK293 hcDAF-12 lit1-tk-luc reporter, luminescence; 0% DMSO, 100% Δ7-dafachronic acid. activation, % at 6.8 µM. 1.4% of 370,000 active. AID 652067;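 active = activation above the mean of all tested compounds plus 3 SD, cut at about 5.5% in these data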;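 note: 100% = response to 3 µM Δ7-dafachronic acid high control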
DAX1 inh-2: inhibits human nuclear receptor DAX1; inhibition, % at 6.75 µM; 0.99% of 340,000 active; AID 504766; HEK293 Gal4-DAX1 luciferase reporter, luminescence; P51843;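 active = inhibition above the mean over all tested compounds plus 3 SD, cut at about 4.2% in these data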;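 note: 0% = DAX1-transfected cells with DMSO and 100% = empty-vector control cells with DMSO; inhibition shows as a rise in luminescence from relieved DAX1 repression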
Target sequence (P51843 207-470 limits assumed): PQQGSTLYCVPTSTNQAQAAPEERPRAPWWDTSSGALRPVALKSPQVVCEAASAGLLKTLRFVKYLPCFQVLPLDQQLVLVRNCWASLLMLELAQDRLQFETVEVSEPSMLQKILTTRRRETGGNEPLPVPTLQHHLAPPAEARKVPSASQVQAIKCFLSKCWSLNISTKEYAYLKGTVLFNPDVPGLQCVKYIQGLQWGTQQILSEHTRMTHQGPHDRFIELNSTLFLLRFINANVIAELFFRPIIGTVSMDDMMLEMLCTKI
An asterisk follows results filed as active; x = no result shown. Most compounds without a hit are left out; they make up all but 4.1% or so of the library.

SMILES | ssDAF-12 act | hgDAF-12 ag | DAX1 inh-1 | hcDAF12 agonist | DAX1 inh-2
COc1ccc2[nH]c(N=Nc3ccccc3C)c(O)c2c1 | -0.3 | 8.7 | 0.1 | 6.5* | 1.1
O=C(NCCc1ccccc1)c1oc2ccccc2c1COc1ccccc1 | -1.5 | 1.8 | -0.1 | -2.5 | 1.2
Cc1cccc(-c2cc3nc(-c4ccccc4)cc(=O)n3[nH]2)c1 | 0.0 | 6.8 | 1.1 | 0.9 | 6.4*
COc1ccc(OCC(=O)Nc2c(C)ccc3nsnc23)cc1 | -1.0 | -2.2 | -2.9 | -2.1 | 0.1
Cc1ccc(OCCC(=O)NNC(=O)c2cc(C)oc2C)cc1 | -1.2 | 1.9 | -0.4 | 1.5 | 4.4*
CC1(c2nnnn2C2CCCCC2)CSCC(=O)N1CCc1ccc(O)cc1 (stereo not given) | -0.6 | 2.5 | -0.9 | -3.8 | x
COc1ccc(CNC2CCC23CCCCC3)cc1OC (stereo not given) | -1.7 | -0.7 | x | -1.5 | x
O=C(c1cc(COc2ccc(F)cc2F)on1)N1CCSCC1 | -1.0 | 12.2* | 3.2 | 1.5 | 0.8
CCn1c(SCC(=O)Nc2ccccc2C)nc2nc3c(cc2c1=O)COC(C)(C)C3 | -0.6 | -0.6 | -1.2 | -0.4 | 5.5*
COc1ccc(CNC(=O)c2cc(C)nn2-c2ccccc2)cc1 | -1.1 | -2.1 | 0.1 | -0.1 | 6.7*
CCCCC(=O)N1CCC(NS(=O)(=O)c2ccc3c(c2)CCN3C(C)=O)CC1 | -1.7 | -1.7 | -1.7 | -1.4 | x
CC(C)[C@H](NC(=O)[C@H](Cc1ccccc1)NC(=O)OC(C)(C)C)C(=O)N1CCC2CCN(S(=O)(=O)c3ccccc3)CC21 (stereo not given in full) | -1.1 | -1.5 | -0.4 | 1.4 | x
COc1ccc(CNS(=O)(=O)/C=C/c2cc(C)ccc2CNC(=O)OC(C)(C)C)cc1 | -1.9 | -4.9 | -2.2 | -3.8 | x
O=c1c(/C=N/Nc2ccccc2)c(Sc2nnnn2-c2ccccc2)nc2ccccn12 | -0.2 | 12.3* | 0.1 | 6.3* | -2.5
Cc1ccc(NC(=O)c2snc3ccc(Cl)cc23)cc1C | 0.1 | 10.4 | 2.2 | 6.0* | 1.8
COc1ccc(S(=O)(=O)N(C)C[C@H]2Oc3ccc(NC(=O)Nc4ccc(C(F)(F)F)cc4)cc3C(=O)N([C@H](C)CO)C[C@@H]2C)cc1 | -1.3 | -1.1 | 0.0 | -0.3 | 0.2
CC1=C(C(=O)N(C)C)CC(CC(=O)NC2CCCC2)C(=O)N1CCC1=CCCCC1 (stereo not given) | -0.1 | 11.6* | 3.6 | 2.8 | 2.6
COc1ccc(-c2nc3ccc(N4CCN(C)CC4)cc3c(=O)[nH]2)cc1 | -0.9 | 4.5 | 0.7 | -0.9 | 5.0*
COc1cccc(NC(=O)Nc2ccc(C)c(Cl)c2)c1 | -0.4 | 13.1* | 1.2 | 0.5 | 1.4
Cc1ccc2nc3c(cc(C(=O)NCc4ccccc4)c(=N)n3CCCn3ccnc3)c(=O)n2c1 | -1.1 | -0.4 | 0.3 | -0.6 | 0.4
O=C(C(=O)N1CCc2ccccc2C1)c1cn(CC(=O)N2CCOCC2)c2ccccc12 | 1.8* | -0.4 | -0.5 | 0.2 | 0.5
CCOC(=O)[C@@]12CN(C(=O)OC(C)(C)C)CC=C1N(Cc1ccc(OC)cc1)C(=O)[C@H]2CC(=O)NCCC(C)C | -1.3 | -1.8 | -0.7 | -2.6 | x
CO[C@H]([C@H](C)/C=C/N(C)C=O)[C@@H](C)C(=O)CC[C@H](C)[C@H](O)[C@H](C)[C@H]1OC(=O)/C=C/C(C)=C/C[C@H](O)C[C@@H]2C=CC[C@@H](C[C@H](OC)C(C)(O)[C@@H](OC)C[C@@H](OC)[C@@H]1C)O2 (stereo not given in full) | -1.4 | -8.9 | x | -2.6 | x
Brc1ccc(-c2nn3c(-c4ccccc4)nnc3s2)cc1 | -1.4 | -2.0 | 0.2 | -2.5 | x
COC(=O)c1ccc2nc(-c3ccco3)c(Cc3ccccc3C(F)(F)F)n2c1 | -1.3 | -4.8 | -1.2 | -0.7 | x
SMILES | ssDAF-12 act | hgDAF-12 ag | DAX1 inh-1 | hcDAF12 agonist | DAX1 inh-2
CCn1c(SCC(=O)c2c[nH]c3ccccc23)nc2cc(S(=O)(=O)N3CCOCC3)ccc21 | -0.6 | -1.1 | 0.2 | 5.6* | 1.9
Cc1sc(N/N=C/C=C/c2ccccc2)nc1-c1ccccc1 | -0.7 | 3.9 | 0.0 | 6.0* | 0.3
Cc1ccc(NC(=O)[C@H]2CC(=O)O[C@@H]2c2ccccc2)c(C)c1 | -1.6 | 1.0 | -0.1 | 2.8 | x
C=CCC(=O)NC(C)c1cnn(-c2ccccc2C)c1C (stereo not given) | 1.0* | 2.4 | -0.5 | 3.1 | 0.9
O=C(CCc1ccccc1)Nc1ccc2c(c1)OCCO2 | 0.3 | 11.8* | 2.4 | 3.4 | 2.1
CCCCCN1CCCCC(NC(=O)c2ccc(F)cc2)C1=O (stereo not given) | -1.2 | -2.0 | -0.6 | -1.8 | x
COc1ccc(NC(=O)Nc2ccc3[nH]ccc3c2)cc1 | 0.1 | 8.1 | 2.7 | 3.5 | x
COC(=O)[C@]1(C)N[C@H](CN(C)C(C)=O)[C@@H]2C(=O)N(Cc3ccccc3)C(=O)[C@@H]21 | 3.7* | -1.4 | 0.5 | -0.3 | 0.1
CCOC(=O)c1c(C)[nH]c(C(=O)OCC(=O)N(C)CC(=O)Nc2ccccc2Cl)c1C | 1.0* | 2.3 | -3.1 | 3.0 | -0.9
CC(=O)c1cccc(OCc2cc(C(=O)N3C[C@@H](C)O[C@@H](C)C3)no2)c1 | -0.8 | 7.8 | 4.2* | 0.3 | 2.1
COc1ccc(NC(=O)Nc2cccc(C)n2)c(OC)c1 | -0.5 | 0.9 | 1.5 | 2.3 | -1.4
O=C(CC(=O)c1ccccc1O)c1ccc(F)cc1 | -0.4 | 11.5* | 1.9 | 2.1 | -0.4
Cc1nc(SCc2ccccc2)nc2c1CCC2 | -0.2 | 10.9* | 3.0 | -0.1 | 2.2
CC1(C)CC(=O)C=C(C2CC2)C1=O | -1.1 | 4.6 | 1.1 | -0.2 | x
O=C(NCCC1=CCCCC1)c1ccc(CN2CCOCC2)cc1 | 0.9* | 7.0 | 2.3 | 5.2 | 3.3
Cc1cc(F)ccc1C(=O)N1CCC(Oc2cccnc2)CC1 | 0.1 | 3.0 | -1.0 | -0.9 | x
COc1ccc2c(c1)C[C@@H](CON1C(C)(C)CCCC1(C)C)N2S(=O)(=O)c1ccc(C)cc1 | -1.7 | 0.0 | x | -3.8 | x
CCN(C[C@H]1N[C@@](Cc2ccccc2)(C(=O)OC)[C@H]2C(=O)N(Cc3ccccc3)C(=O)[C@@H]12)C(=O)C1CCCCC1 | 0.0 | 2.9 | 4.2* | 0.0 | 1.1
NC(=O)C1(Nc2ccc(-c3ccc(Cl)cc3)cc2)CCCC1 | -1.1 | 2.4 | -0.2 | 0.4 | -0.8
COc1cc(NC(=O)C2CCCC2)c(OC)cc1Cl | -1.0 | 1.2 | 0.3 | 1.4 | 0.4
C[C@H]1CNC(=O)c2c(C(=O)N3CCN(c4ccccc4)CC3)ncn21 | -0.7 | 1.2 | -0.1 | 1.4 | x
C[C@H]1[C@@H](OC(=O)NCc2cccs2)CC[C@@]23CCCN2C(=O)CCC[C@@H]13 | -1.7 | 1.2 | x | 1.9 | x
O=C(Nc1nc(-c2ccccc2)cs1)c1ccco1 | -1.2 | 8.1 | 1.2 | 1.2 | 0.6
CCCCN(C)CCNC(=O)c1ccc(Cn2c(=S)[nH]c3ccc(Br)cc3c2=O)cc1 | -1.3 | 0.0 | 4.0* | -0.1 | -0.1

Source: PubChem BioAssay (The Scripps Research Institute Molecular Screening Center)
